Reference: PubChem BioAssay AID624255 (Broad Institute, 2012)
Hit rate of the full screen: of about 77,000 compounds, about 4,600 (6%) were called active. Another 1% or so got no clear call; they are omitted. This is one part of a sample in which actives are shown more often than they occur. Unmarked numbers belong to inactive results.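 Rule for the calls: active = mean inhibition above about 93%, with at least 55% of replicates each passing it (limit read from the data, passing the limit was not always enough); inconclusive = only one of those two conditions holds; inactive = neither condition holds.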

Test: growth inhibition of T. cruzi in host fibroblasts – cell-based, beta-gal Tulahuen parasites, NIH3T3 host, luminescence, primary screen (AID 624255)
Settings: T. cruzi beta-gal in NIH3T3, GalScreen luminescence, 90 h; at 8.34 µM; active compounds read high

Structure (SMILES)	inhibition
COc1ccc(-c2cn(CC[C@@H]3CC[C@@H](NS(=O)(=O)c4ccccc4C)[C@H](CO)O3)nn2)cc1	-38.7%
O=C(CN1CCOCC1)N[C@@H]1CC[C@H](CCNS(=O)(=O)c2ccccc2F)O[C@H]1CO	2.08%
C[C@@H]1CCCCO[C@H](CN(C)S(=O)(=O)c2ccc(F)cc2)[C@H](C)CN([C@@H](C)CO)C(=O)c2cc(NS(=O)(=O)c3ccccc3)ccc2O1	112% (active)
CO[C@H]1CN(C)C(=O)c2ccc(NC(C)=O)cc2OC[C@H](C)N(C(=O)c2ccccc2)C[C@H]1C	-19.6%
COc1cccc(NC(=O)N(C)C[C@H]2Oc3ncc(C4=CCCCC4)cc3C(=O)N([C@H](C)CO)C[C@H]2C)c1	-8.07%
C[C@@H](NC(=O)C[C@@H]1CC[C@@H]2[C@H](COC[C@@H](O)CN2C(=O)Nc2cccc(F)c2)O1)c1ccccc1	21.9%
C[C@H]1CCCCO[C@H](CN(C)CC2CC2)[C@@H](C)CN([C@@H](C)CO)C(=O)c2cc(NS(C)(=O)=O)ccc2O1	4.98%
CC(C)CC#Cc1ccc2c(c1)O[C@H](CN(C)Cc1cccnc1)[C@H](C)CN([C@@H](C)CO)S2(=O)=O	103% (active)
C[C@@H]1CN([C@H](C)CO)S(=O)(=O)c2ccc(-c3ccncc3)cc2O[C@@H]1CN(C)C(=O)Nc1ccc(C(F)(F)F)cc1	82.6%
CCS(=O)(=O)Nc1ccc2c(c1)C(=O)N(C)[C@H]1CC[C@H](CC(=O)N[C@@H]3CCN(Cc4ccccc4)C3)O[C@H]1CO2	71.7%
COC(=O)C[C@@H]1CC[C@H]2[C@@H](COC[C@H](O)CN2C(=O)Nc2ccccc2OC)O1	-19.2%
CN1c2ccc(-c3cccc(C#N)c3)cc2[C@H]2[C@H](CCN2S(=O)(=O)c2cccc(F)c2)[C@@H]1CO	41.7%
COc1ccc(S(=O)(=O)N(C)C[C@H]2OCCCC[C@H](C)Oc3ccc(NS(=O)(=O)c4ccc(F)cc4)cc3C(=O)N([C@@H](C)CO)C[C@@H]2C)cc1	108% (active)
C[C@@H]1CCCCO[C@H](CN(C)C(=O)CCCN(C)C)[C@H](C)CN([C@H](C)CO)C(=O)c2cc(NC(=O)CCC(F)(F)F)ccc2O1	16.6%
COc1ccc(S(=O)(=O)N(C)C[C@@H]2OCc3ccccc3-c3ccccc3C(=O)N([C@@H](C)CO)C[C@@H]2C)cc1	28.9%
Cc1noc(C)c1S(=O)(=O)Nc1ccc2c(c1)C(=O)N([C@@H](C)CO)C[C@@H](C)[C@H](CN(C)S(=O)(=O)c1ccc(Cl)cc1)OCCCC[C@H](C)O2	96.3% (active)
C[C@@H]1CN([C@@H](C)CO)S(=O)(=O)c2ccc(C#Cc3ccc(F)cc3)cc2O[C@H]1CN(C)C(=O)c1ccccn1	103% (active)
O=C(C[C@H]1CC[C@H]2[C@@H](COC[C@@H](O)CN2S(=O)(=O)c2cccc(Cl)c2)O1)NC1CCCC1	-59.2%
OC[C@H]1[C@H](c2ccc(-c3ccccc3F)cc2)[C@H]2CN(Cc3cncnc3)CCCCN21	69.5%
C[C@@H]1CCCCO[C@H](CN(C)Cc2ccccc2)[C@H](C)CN([C@@H](C)CO)C(=O)c2cc(NS(=O)(=O)c3ccccc3)ccc2O1	86%
O=C(C[C@@H]1C[C@H]2c3cc(NC(=O)CC4CC4)ccc3O[C@H]2[C@@H](CO)O1)NCc1ccc2c(c1)OCO2	30.3%
C[C@@H]1CCCCO[C@H](CN(C)CC2CCCCC2)[C@H](C)CN([C@H](C)CO)C(=O)c2cc(NC(=O)Nc3ccc(F)cc3)ccc2O1	71.7%
COc1ccc(S(=O)(=O)Nc2ccc3c(c2)C(=O)N([C@H](C)CO)C[C@@H](C)[C@H](CN(C)Cc2ccccc2)O3)cc1	13.7%
O=C(Nc1ccc(F)cc1)N1CCCCN2[C@H](CO)[C@H](c3ccc(C#Cc4ccccc4)cc3)[C@H]2C1	76.6%
C[C@H]1CN([C@@H](C)CO)C(=O)c2cc(C#CC3CCCCC3)cnc2O[C@H]1CN(C)S(=O)(=O)c1ccccc1	104% (active)

Structure (SMILES)	inhibition
C[C@@H]1CCCCO[C@H](CN(C)C(=O)Nc2ccc(C(F)(F)F)cc2)[C@H](C)CN([C@H](C)CO)C(=O)c2cc(NC(=O)Nc3ccc(C(F)(F)F)cc3)ccc2O1	120% (active)
CC(C)C#Cc1ccc2c(c1)O[C@H](CN(C)Cc1ccccn1)[C@H](C)CN([C@H](C)CO)S2(=O)=O	57.8%
C[C@@H](O)C#Cc1ccc([C@H]2[C@@H](CO)N3CCCCN(CC4CC4)C[C@@H]23)cc1	29.6%
COCC(=O)Nc1ccc2c(c1)[C@H]1C[C@H](CC(=O)NCc3ccc(OC)cc3)O[C@@H](CO)[C@H]1O2	4.09%
COc1ccc(NC(=O)Nc2ccc3c(c2)C(=O)N([C@H](C)CO)C[C@H](C)[C@H](CN(C)Cc2ccncc2)OCCCC[C@H](C)O3)cc1	97.9%
CN1c2ccc(-c3ccccc3)cc2[C@@H]2[C@@H](CCN2C(=O)c2ccncc2)[C@@H]1CO	103% (active)
C[C@H]1CCCCO[C@@H](CN(C)Cc2ccc(C(F)(F)F)cc2)[C@@H](C)CN([C@@H](C)CO)C(=O)c2cc(NC(=O)Nc3ccccc3)ccc2O1	73.3%
CC(=O)N(C)C[C@H]1Oc2ncc(C#Cc3ccccn3)cc2C(=O)N([C@H](C)CO)C[C@@H]1C	57.3%
Cc1noc(C)c1NC(=O)N(C)C[C@@H]1OCCCC[C@H](C)Oc2ccc(NS(=O)(=O)c3c(C)noc3C)cc2C(=O)N([C@@H](C)CO)C[C@@H]1C	-9.2%
COCC#Cc1ccc([C@@H]2[C@H](CO)N3CCCCN(C(=O)CN(C)C)C[C@@H]23)cc1	107% (active)
COc1ccc(NC(=O)N(C)C[C@H]2OCCCC[C@H](C)Oc3ccc(NS(C)(=O)=O)cc3C(=O)N([C@H](C)CO)C[C@@H]2C)cc1	42.5%
CO[C@@H](CN(C)S(=O)(=O)c1cccc(Cl)c1)[C@H](C)CN([C@H](C)CO)S(=O)(=O)c1cccc(Cl)c1	71.5%
CO[C@H]1CN(C)C(=O)c2cc(NC(=O)Nc3c(C)noc3C)ccc2OC[C@@H](C)N(CCC(F)(F)F)C[C@H]1C	6.32%
C[C@H](CO)N1C[C@H](C)[C@H](CN(C)Cc2ccc(C(F)(F)F)cc2)Oc2ccc(NS(=O)(=O)c3ccc(Cl)cc3)cc2C1=O	127% (active)
CC(=O)N1[C@@H](CO)[C@H](c2ccccc2)[C@@H]1CN(C(=O)c1ccccc1)C(C)C	26.7%
C/C=C/c1cnc2c(c1)C(=O)N([C@H](C)CO)C[C@H](C)[C@@H](CN(C)C(=O)Nc1ccc(C(F)(F)F)cc1)O2	108%
Cc1cccc(S(=O)(=O)N2C[C@@H](O)COC[C@H]3O[C@H](CC(=O)Nc4ccc(-c5ccccc5)cc4)CC[C@@H]32)c1	94.5%
CCCC#Cc1ccc([C@H]2[C@@H](CO)N3CCCCN(S(=O)(=O)CC)C[C@H]23)cc1	65.9%
CCC(=O)Nc1ccc2c(c1)C(=O)N(C)[C@@H]1CC[C@@H](CC(=O)N[C@@H](C)c3ccccc3)O[C@@H]1CO2	29.7%
COc1ccc(S(=O)(=O)N2CCCCN3[C@@H](CO)[C@@H](c4ccc(C#CCC(C)C)cc4)[C@@H]3C2)cc1	34.4%
Cc1ccc(S(=O)(=O)Nc2ccc3c(c2)C(=O)N(C)[C@H]2CC[C@H](CC(=O)O)O[C@H]2CO3)cc1	22.9%
C[C@@H]1CCCCO[C@H](CN(C)C(=O)Nc2cccc3ccccc23)[C@H](C)CN([C@H](C)CO)C(=O)c2cc(NS(=O)(=O)c3cccs3)ccc2O1	115% (active)
COc1cccc(NC(=O)Nc2ccc3c(c2)C(=O)N(C)[C@@H]2CC[C@@H](CC(=O)NCCc4ccccc4)O[C@H]2CO3)c1	52.2%
CC(C)C#Cc1ccc2c(c1)O[C@@H](CN(C)CC1CCOCC1)[C@H](C)CN([C@H](C)CO)S2(=O)=O	91.2%
CCS(=O)(=O)N1CCCCN2[C@@H](CO)[C@@H](c3ccc(-c4ccccc4)cc3)[C@@H]2C1	93.7% (active)

Structure (SMILES)	inhibition
COc1ccc(C#Cc2cnc3c(c2)C(=O)N([C@H](C)CO)C[C@H](C)[C@H](CN(C)S(=O)(=O)c2ccc(F)cc2)O3)cc1OC	104%
CC(C)NC(=O)Nc1ccc2c(c1)C(=O)N(C)[C@H]1CC[C@H](CC(=O)NCC3CCCCC3)O[C@@H]1CO2	22.4%
CCCN1C[C@@H](C)[C@@H](OC)CN(C)C(=O)c2ccc(NC(=O)Nc3cccc(F)c3)cc2OC[C@@H]1C	9.75%
CCS(=O)(=O)Nc1ccc2c(c1)C(=O)N(C)[C@@H]1CC[C@H](CC(=O)N[C@H]3CCN(Cc4ccccc4)C3)O[C@@H]1CO2	46.2%
Cc1cccc(S(=O)(=O)N2CC[C@@H]3[C@H]2c2cc(C#Cc4ccccc4F)ccc2N[C@@H]3CO)c1	62.9%
N#C[C@H]1[C@H](c2ccc(-c3ccccc3)cc2)[C@@H](CO)N1C(=O)Cc1ccccc1	79.5%
C/C=C/c1ccc([C@H]2[C@@H](CO)N3CCCCN(C(=O)c4ccc(F)cc4)C[C@@H]23)cc1	90.9%
CN(C)C(=O)c1ccc(-c2ccc([C@@H]3[C@@H](CO)N4CCCCN(Cc5cncnc5)C[C@@H]34)cc2)cc1	55.5%
C[C@H](CO)N1C[C@H](C)[C@@H](CN(C)S(=O)(=O)c2ccc(F)cc2)Oc2cc(C3=CCCC3)ccc2S1(=O)=O	114% (active)
C[C@@H](O)C#Cc1ccc([C@@H]2[C@@H](CO)N3CCCCN(C(=O)c4ccc(F)cc4)C[C@@H]23)cc1	26.5%
C[C@@H]1CN([C@H](C)CO)C(=O)c2cc(NC(=O)Nc3cccc4ccccc34)ccc2O[C@H]1CN(C)C(=O)Nc1ccccc1	45.7%
COCC#Cc1cnc2c(c1)C(=O)N([C@H](C)CO)C[C@@H](C)[C@@H](CN(C)C(=O)Nc1cccc(F)c1)O2	8.75%
CN(C)C(=O)C[C@@H]1CC[C@H](NC(=O)NC2CCCC2)[C@H](CO)O1	-49.3%
C[C@H](CO)N1C[C@H](C)[C@H](CN(C)C(=O)CCC(F)(F)F)OCCCC[C@H](C)Oc2ccc(NS(C)(=O)=O)cc2C1=O	-3.61%
COc1ccc(C#Cc2cnc3c(c2)C(=O)N([C@@H](C)CO)C[C@H](C)[C@@H](CN(C)C(C)=O)O3)cc1	110% (active)
COCC(=O)Nc1ccc2c(c1)C(=O)N(C)C[C@H](OC)[C@@H](C)CN(C(=O)c1cnccn1)[C@H](C)CO2	7.73%
Cc1ccc(S(=O)(=O)Nc2ccc3c(c2)C(=O)N([C@H](C)CO)C[C@@H](C)[C@@H](CN(C)S(C)(=O)=O)OCCCC[C@@H](C)O3)cc1	29.2%
N#C[C@H]1[C@@H](c2ccc(C#CC3CCCC3)cc2)[C@H](CO)N1C(=O)Nc1ccc(F)cc1	92.8%
COc1ccccc1NC(=O)N1C[C@H](O)COC[C@H]2O[C@H](CC(=O)NCCc3ccccc3)CC[C@@H]21	-5.34%
CCCNC(=O)[C@H]1[C@H](CO)[C@H]2Cn3c(ccc(-c4cccc(F)c4)c3=O)[C@@H]1N2C(=O)CC	1.74%
C[C@@H]1CN([C@H](C)CO)C(=O)c2cccc(NC(=O)c3nc4ccccc4s3)c2O[C@H]1CN(C)S(=O)(=O)c1ccc(Cl)cc1	55.8%
COc1ccc(S(=O)(=O)N2CCCCN3[C@H](C2)[C@H](c2ccc(C#CCC(C)C)cc2)[C@@H]3CO)cc1	103% (active)
Cc1ccc(S(=O)(=O)Nc2ccc3c(c2)C(=O)N([C@H](C)CO)C[C@@H](C)[C@@H](CN(C)C(=O)CCC(F)(F)F)OCCCC[C@@H](C)O3)cc1	47.6%
